Compound activity as filed in PubChem.
HCV inh: HCV inhibition. Huh7.5.1 HCVcc-Cre infection, luciferase reporter, 44 h. Potency, µM (doses to about 41.8 µM), inactives show top-dose activity change, negative = inhibition, actives largely listed as inhibitors. actives 3.4% (n = 340,000). AID 651820; also: potency is read from the fitted curve at half-maximal effect; % is scaled to controls: 0 for no effect and ±100 for the full control effect
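1,000 cells/well; 4 h culture; + compound; + HCVcc-Cre (~0.5 moi); 44 h; luciferase substrate, RT 15 min; read 15 sec.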
Cycloheximide cs: counter-screen hit for Shiga toxin inhibitors, cycloheximide; cell reporter, cycloheximide protein synthesis inhibition counterscreen; max response, %; actives 12% (n = 300,000); in the data active = max response mostly above about 13%, no sharp cut-off; inactive = mostly below about 14%; also: read at 38.3 µM for the half of the compounds with a filed dose; 0% is about no effect
Pf growth 48h: P. falciparum growth inhibition at 48 hours (one generation); P. falciparum luciferase growth in erythrocytes, 48 h; Potency, µM (top dose mostly 28.7 µM), for inactives: at the top dose activity change, negative = inhibition, most hits filed as inhibitors; actives 5.9% (n = 310,000); also: potency is read from the fitted curve at half-maximal effect; % is scaled to controls: 0 for no effect and ±100 for the full control effect
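Here the parasites carry a stable luciferase gene and grow inside erythrocytes in Albumax-based RPMI medium with compound for one erythrocytic cycle. Activity is scored as loss of luminescent signal.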
HCMV antiviral: blocks human cytomegalovirus replication; activity change, negative = inhibition, % at 57.5 µM; HFF cells, HCMV-luciferase reporter, 72 h; stronger effect = lower value; actives 4.5% (n = 410,000); AID 1259415; in the data active = activity change below about -60%; inconclusive = no clear call, values can overlap the other calls; inactive = above about -39%; also: % is scaled to controls: 0 for no effect and ±100 for the full control effect
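Cell-based, HFFs, 1000 cells/well, 16 h 37C; cpds in DMSO + HCMV-luc, MOI 1 PFU/cell; 72 h 37C; OneGlo luminescence after 5 min RT; norm. to buffer vs Salinomycin 10uM.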
Shiga inhibitor: Shiga toxin inhibition; inhibition, % at 38.7 µM; actives 9.2% (n = 290,000); AID 2315; Vero cells, Shiga toxin protein synthesis inhibition reporter; in the data active = inhibition mostly above about 28%, no sharp cut-off; inactive = mostly below about 43%; also: 0% is about no effect
Pf growth 96h: inhibits malaria parasite growth, 96 h; P. falciparum luciferase reporter growth, 96 h; actives 6.9% (n = 320,000); Potency, µM (doses to about 28.7 µM), for the others: at the highest dose activity change, negative = inhibition, actives largely listed as inhibitors; AID 504834; also: potency is read from the fitted curve at half-maximal effect; % is scaled to controls: 0 for no effect and ±100 for the full control effect
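Compounds incubated with erythrocytes infected by luciferase-expressing P. falciparum (2% hematocrit, 0.05% parasitemia final) for 96 hours, 37 C in 5% CO2. Growth inhibition scored as decreased luciferase luminescence.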
* marks the source's active call; other numbers are inactive results; u = inconclusive; x = no result given; + = active, no number; ! = a repeat was not active. An excerpt weighted towards active compounds, which were near 21% of everything screened. Unless noted, calls follow the shape of the dose curve; as a rule, active = well fitted inhibition curve with a large enough effect; inconclusive = small, poorly fitted or top-dose-only effect, or another doubt; inactive = no such curve, though single readings can be large or run the other way.

SMILES	HCV inh	Cycloheximide cs	Pf growth 48h	HCMV antiviral	Shiga inhibitor	Pf growth 96h
CNC(=S)Nc1cccc(C(=O)OC)c1	-4%	5	17%	31	8	0%
Cc1cccc(NC(=O)c2sccc2-n2cccc2)c1C	-7%	-1	6%	-36	-3	-2%
CCOc1ccc2[nH]c(=O)c(CN(Cc3cccs3)Cc3nnnn3C(C)(C)C)cc2c1	-16%	-2	12µM*	u	-6	19%
O=C(COC(=O)c1c(F)cccc1F)Nc1ccc(N2CCCCC2)cc1	20%	x	x	23	x	x
O=C(CSc1nnc(Cn2nnc3ccccc32)o1)Nc1ccc(Cl)cc1	12%	1	24%	-10	-9	5%
COc1ccc(-c2ncncc2-c2ccc(Cl)cc2)c(O)c1	-15%	-2	8.3µM*	0	-8	7.4µM*
C[C@@H](c1ccccc1)N1C[C@H](COCc2ccccc2)Oc2cc(N3CC[C@H](O)C3)ccc2S1(=O)=O	x	x	x	-21	x	x
O=c1cc(N2CCCCCC2)[nH]c(=O)n1-c1ccccc1Cl	u	-3	6%	9	-2	-3%
O=C1NC(=O)C2(CCCCCCCCCCC2)N1	7%	-5	34%	-38	-6	39%
Cc1ccc(S(=O)(=O)N2CCCc3cc(NC(=O)c4cccc(Cl)c4)ccc32)cc1	x	x	x	-4	x	x
O=C(O)CC(CC(=O)O)(C(=O)O)c1ccccc1	27%	1	16%	-38	-8	7%
CCOC(=O)c1c(C)[nH]c(C2=NNC(=Nc3ccccc3)SC2)c1C	u	20*	3.3µM*	-26	30*	3.7µM*
CC(C)[C@H](NC(=O)c1ccccc1Cl)C(=O)Nc1nc(-c2ccccn2)cs1	u	8	9.3µM*	-83*	41	u
Cc1nc2c(N=Nc3ccccc3F)c(N)nn2c(N)c1C#N	-5%	16*	53%	38	8	42%
CCc1c(C)[nH]c2ccc(C)cc2c1=O	-8%	22*	1.7µM*	20	45*	13%
O=C(Nc1ccc2c(c1)OCCO2)c1cccc(Br)c1	-19%	38*	217%	150	43*	-1%
Cc1ccc(C(OCC(O)CNCc2ccc(F)cc2)c2ccccc2)cc1 (centres undefined)	8.9µM*	-8	x	-102*	-6	4.7µM*
CCOC1OC2C(CO)OC(n3cnc4c(N)ncnc43)C2O1 (centres undefined)	10%	-2	0%	-17	-6	4.7µM*
CCOC(=O)c1c(N)sc(N)c1C(=O)OCC	12%	0	u	-1	-7	-5%
COc1ccc(NC(=O)CNc2ccccc2N2CCCC2=O)cc1S(=O)(=O)N1CCOCC1	0%	x	u	-8	x	u
O=C(Cc1cccc2ccccc12)Nc1nc(-c2cccc([N+](=O)[O-])c2)cs1	-10%	-4	4%	-14	-5	u
COc1ccc(Nc2nc(-c3sc(N)nc3C)cs2)cc1	u	25*	-77%	139	56*	-26%
Cc1cc2c(s1)c1cnn(Cc3ccccc3Cl)c(=O)c1n2C	x	12	x	x	9	x
O=C(N/N=C/c1cc(Br)c(O)c(Br)c1O)c1cccnc1	u	1	10µM*	5	2	-14%
Cc1ccc(Cn2nc(-c3ccccc3)nc2-c2ccccc2)cc1	3%	45*	46%	136	121*	152%
Clc1ccccc1Nc1nc(NCc2ccccc2)nc2ccsc12	x	x	x	-29	x	x
O=C(CCNC(=O)Cn1ccc2ccccc2c1=O)NCc1ccc(F)cc1Cl	2%	-3	-4%	-19	-13	u
C/C(=N\NC(=O)c1ccccc1O)C1CC1	-1%	19	7%	47	66*	1%
Cc1ccc(C(=O)NCc2nnc(SCC(=O)NC(C)c3ccccc3)n2C)cc1 (centres undefined)	7%	3	8%	u	-14	-1%
